Measurements reported in PubChem BioAssay (NCATS).
Values joined by “and” are separate entries in the source; they are usually repeats but may differ in a detail not shown here. Identical values can stand only once. Inconclusive results are not listed. A structure can be active in one record and inactive in another. Active and inactive are the calls of the source. Unless noted, the rule behind the calls is not given here.

Experiments:
[1] = qHTS profiling of the MIPE4 collection as inhibitors of Plasmodium falciparum (3D7) proliferation (AID 743344);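 note: scaled between DMSO vehicle wells and 0.29 µM artemisinin as full inhibition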; settings: P. falciparum 3D7 in erythrocytes, SYBR Green DNA fluorescence, 72 h; at 28.5 µM
Summary of the method: (§1)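 Parasite DNA was quantified by SYBR Green I fluorescence (ex 485, em 535 nm) after overnight lysis in saponin/Triton buffer at room temperature. Cultures at 0.3% parasitemia and 2.5% hematocrit were first exposed to compound for 72 h at 37 C; signals were normalised to artemisinin (0.29 uM) and vehicle wells.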

[2] = qHTS profiling of the MIPE4 collection as inhibitors of Plasmodium falciparum (DD2) proliferation (AID 743345); settings: P. falciparum Dd2 in erythrocytes, SYBR Green DNA, 72 h; at 28.5 µM
Summary of the method: as §1

[3] = qHTS profiling of the MIPE4 collection as inhibitors of Plasmodium falciparum (DD2) proliferation (Rep 2) (AID 743346); settings: P. falciparum Dd2 in erythrocytes, SYBR Green DNA, 72 h; at 28.5 µM
Summary of the method: as §1

[4] = qHTS profiling of the MIPE4 collection as inhibitors of Plasmodium falciparum (HB3) proliferation (AID 743347);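 note: plate controls were DMSO vehicle wells for no effect and artemisinin wells for full effect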; settings: P. falciparum HB3 in erythrocytes, SYBR Green DNA, 72 h; at 28.5 µM
Summary of the method: as §1

[5] = target: Cytochrome P450 2C9 (Homo sapiens) (UniProt P11712); assay: qHTS Assay for Inhibitors and Substrates of Cytochrome P450 2C9 (AID 883; active = well fitted curve in the direction sought with a large enough effect; an effect the other way counts as inactive or inconclusive; note: nearly all actives have a fitted effect of over 60% in size; note: potency is the fitted concentration of half-maximal effect; for activity change, negative = inhibition: % is set by controls: 0 for no effect and ±100 for the full control effect)
Summary of the method: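 10nM CYP2C9 + 100uM Luciferin-H (=KM), 25mM KPO4; cpd 10 min 37C; NADPH regen, 60 min 37C; stop/detect with P450 Glo-Buffer 20 min; luminescence. Norm. to 57uM sulphaphenazole as full inhibition.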

[6] = target: Cytochrome P450 3A4 (Homo sapiens) (UniProt P08684); assay: qHTS Assay for Inhibitors and Substrates of Cytochrome P450 3A4 (AID 884; active = well fitted curve in the direction sought with a large enough effect; an effect the other way counts as inactive or inconclusive; note: nearly all actives have a fitted effect of over 50% in size; note: potency is the fitted concentration of half-maximal effect; for activity change, negative = inhibition: series mostly up to about 57 µM; % is set by controls: 0 for no effect and ±100 for the full control effect)
Summary of the method: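 Luminescent readout of luciferin produced by CYP3A4 (20 nM) dealkylation of Luciferin-PPXE, 25 uM (its KM). NADPH-driven reaction ran 60 min at RT after 10 min compound preincubation; data scaled to 57 uM ketoconazole as 100% inhibition.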

[7] = target: Cytochrome P450 3A4 (Homo sapiens) (UniProt P08684); assay: qHTS Assay for Activators of Cytochrome P450 3A4 (AID 885; active = well fitted curve in the direction sought with a large enough effect; an effect the other way counts as inactive or inconclusive; note: nearly all actives have a fitted effect of over 65% in size)
Summary of the method: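 Activators are scored by enhanced luminescence from CYP3A4 conversion of luciferin-PPXE (25uM, equal to KM) to luciferin, after 60 min at RT with an NADPH-regenerating system.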

Cytochrome P450 3A4 (Homo sapiens), sequence (P08684 whole entry, looked up): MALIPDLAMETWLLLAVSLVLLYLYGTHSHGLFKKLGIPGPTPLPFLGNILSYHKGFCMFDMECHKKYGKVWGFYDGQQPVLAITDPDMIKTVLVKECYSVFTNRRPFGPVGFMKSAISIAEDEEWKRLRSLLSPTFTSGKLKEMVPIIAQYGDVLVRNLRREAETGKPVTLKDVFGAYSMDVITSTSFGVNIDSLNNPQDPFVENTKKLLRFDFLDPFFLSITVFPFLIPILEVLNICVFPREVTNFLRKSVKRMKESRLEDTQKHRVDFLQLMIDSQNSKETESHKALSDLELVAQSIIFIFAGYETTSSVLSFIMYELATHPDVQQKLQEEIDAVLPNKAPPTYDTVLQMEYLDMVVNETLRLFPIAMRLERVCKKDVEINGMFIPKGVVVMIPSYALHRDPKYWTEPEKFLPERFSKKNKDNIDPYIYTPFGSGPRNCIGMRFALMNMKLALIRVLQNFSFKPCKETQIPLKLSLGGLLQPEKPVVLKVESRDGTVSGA
Cytochrome P450 2C9 (Homo sapiens), sequence (P11712 whole entry, looked up): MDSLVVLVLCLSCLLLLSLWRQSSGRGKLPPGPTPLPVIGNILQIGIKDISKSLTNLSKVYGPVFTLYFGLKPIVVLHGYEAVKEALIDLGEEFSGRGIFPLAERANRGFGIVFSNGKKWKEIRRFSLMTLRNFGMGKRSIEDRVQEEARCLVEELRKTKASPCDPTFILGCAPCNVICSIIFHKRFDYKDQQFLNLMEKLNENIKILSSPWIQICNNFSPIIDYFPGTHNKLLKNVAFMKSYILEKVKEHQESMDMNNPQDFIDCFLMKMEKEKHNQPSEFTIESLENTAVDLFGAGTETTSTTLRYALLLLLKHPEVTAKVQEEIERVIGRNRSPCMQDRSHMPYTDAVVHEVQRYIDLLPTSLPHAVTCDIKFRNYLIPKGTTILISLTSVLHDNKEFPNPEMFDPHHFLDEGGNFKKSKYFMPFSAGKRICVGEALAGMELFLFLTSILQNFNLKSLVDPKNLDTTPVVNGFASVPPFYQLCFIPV

SMILES: CN(C(=O)OC(C)(C)C)[C@@H](Cc1ccc(O[S+](=O)([O-])c2cccc3cnccc23)cc1)C(=O)N1CCN(C(=O)OCc2ccccc2)CC1
- parasite growth, % of DMSO control [1]: 5.7%
- parasite growth remaining, % of DMSO control (lower = more inhibition) [2]: 6.02%
- parasite growth, % of control (lower = inhibition) [3]: 18.5%
- growth, % of control [4]: 8.16%

SMILES: C[C@H]1C[C@H]2C3CCC4=CC(=O)C=C[C@@]4(C)[C@@]3(Cl)[C@@H](O)CC2(C)[C@@]1(OC(=O)c1ccco1)C(=O)CCl (stereo partly drawn)
- parasite growth, % of DMSO control [1]: 5.13%
- parasite growth remaining, % of DMSO control (lower = more inhibition) [2]: 6.79%
- parasite growth, % of control (lower = inhibition) [3]: 16.7%
- growth, % of control [4]: 5.44%

SMILES: COC(=O)NC(/C(C(=O)OC)=C(\C)NCc1ccccc1)c1cccc(F)c1 (stereo not drawn)
- Potency [5]: inactive
- activity change, negative = inhibition [6]: -19.8% [at 11.4 µM] (inactive)

SMILES: C=CCc1cccc(C2C(C)CCC3C(=O)N4C(Cc5c([nH]c6ccccc56)C4c4cc(OC)c(OC)c(OC)c4)C(=O)N32)c1 (stereo not drawn)
- Potency [5]: inactive
- Potency [6]: 3.98 µM (active)
- activity change, positive = activation [7]: -74.3% [at 11.4 µM] (inactive)

SMILES: CN(C)CCC=C1c2ccccc2COc2ccccc21
- parasite growth, % of DMSO control [1]: 86.6%
- parasite growth remaining, % of DMSO control (lower = more inhibition) [2]: 53.4%
- parasite growth, % of control (lower = inhibition) [3]: 55.1%
- growth, % of control [4]: 96.7%

SMILES: CC(=O)OC[C@@H]1O[C@@H](O/N=C2/C[C@@H](O)[C@@H](O)[C@@H]3[C@@H]4C(=O)N(C(C)(C)C)C(=O)[C@H]4CC[C@@H]23)[C@H](OC(C)=O)[C@H](OC(C)=O)[C@@H]1OC(C)=O
- Potency [5]: inactive

SMILES: CC1(C)O[C@@H]2[C@H]3OC(C)(C)O[C@]3(COS(N)(=O)=O)OC[C@H]2O1
- parasite growth, % of DMSO control [1]: 103%
- parasite growth remaining, % of DMSO control (lower = more inhibition) [2]: 93.9%
- parasite growth, % of control (lower = inhibition) [3]: 101%
- growth, % of control [4]: 59.9%

SMILES: CC(=O)OC[C@@H]1O[C@@H](O/N=C2/C[C@@H](O)[C@@H](O)[C@@H]3[C@@H]4C(=O)N(C5CCCCC5)C(=O)[C@H]4CC[C@@H]23)[C@H](OC(C)=O)[C@H](OC(C)=O)[C@@H]1OC(C)=O
- Potency [5]: inactive

SMILES: CC1CCC2C(=O)OC(CN=[N+]=[N-])CN2C1c1ccc(Br)cc1 (stereo not drawn)
- Potency [5]: inactive and 1 µM (active)

SMILES: CC(C)CO/N=C1/[C@H]2O[C@@H]2[C@@H](O)[C@H]2[C@H]1CCn1c(=O)n(-c3ccccc3)c(=O)n12
- Potency [5]: inactive

SMILES: CC(C)(C)OC(=O)N[C@@H](Cc1ccc(O[S+](=O)([O-])c2cccc3cnccc23)cc1)C(=O)Nc1ccc(-c2ccccc2)cc1
- parasite growth, % of DMSO control [1]: 5.81%
- parasite growth remaining, % of DMSO control (lower = more inhibition) [2]: 8.82%
- parasite growth, % of control (lower = inhibition) [3]: 13.9%
- growth, % of control [4]: 4.11%

SMILES: CO[C@H]1C=CO[C@@]2(C)Oc3c(C)c(O)c4c(O)c(c(C=NN5CCN(C)CC5)c(O)c4c3C2=O)NC(=O)C(C)=CC=CC(C)[C@H](O)[C@@H](C)[C@@H](O)[C@@H](C)[C@@H](OC(C)=O)[C@H]1C (stereo partly drawn)
- parasite growth, % of DMSO control [1]: 4.07%
- parasite growth remaining, % of DMSO control (lower = more inhibition) [2]: 6.12%
- parasite growth, % of control (lower = inhibition) [3]: 8.95%
- growth, % of control [4]: 6.73%
